# Source: PubChem BioAssay (NCATS)
# Results filed as inconclusive are left out. A call without a number means that no potency is given here. The source made the active and inactive calls. Unless noted, the call rests on the fitted dose curve; in most records, active means well fitted curve in the direction sought with a large enough effect; inconclusive means small, poorly fitted or top-dose-only effect, or another doubt; inactive means no such curve, though single readings can be large; an effect the other way counts as inactive or inconclusive.
# Biological target: Protein phosphatase 1D (Homo sapiens) (UniProt O15297)
# Test: Rhodamine-PBP qHTS Assay for Modulators of WT P53-Induced Phosphatase 1 (WIP1) (AID 1347425)
# Conditions: recombinant WIP1, Rhodamine-PBP phosphate fluorescence, real-time; series mostly up to 57.5 µM
# How it was run: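 Steps: enzyme with Rh-PBP sensor and compounds, room-temperature incubation of 1 hr, baseline read, addition of VEPPL-pS-QETFS (10 uM final), kinetic fluorescence reads at 525/598 nm. Activity equals final minus baseline signal.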
# Protein phosphatase 1D (Homo sapiens), sequence (O15297 whole entry, looked up): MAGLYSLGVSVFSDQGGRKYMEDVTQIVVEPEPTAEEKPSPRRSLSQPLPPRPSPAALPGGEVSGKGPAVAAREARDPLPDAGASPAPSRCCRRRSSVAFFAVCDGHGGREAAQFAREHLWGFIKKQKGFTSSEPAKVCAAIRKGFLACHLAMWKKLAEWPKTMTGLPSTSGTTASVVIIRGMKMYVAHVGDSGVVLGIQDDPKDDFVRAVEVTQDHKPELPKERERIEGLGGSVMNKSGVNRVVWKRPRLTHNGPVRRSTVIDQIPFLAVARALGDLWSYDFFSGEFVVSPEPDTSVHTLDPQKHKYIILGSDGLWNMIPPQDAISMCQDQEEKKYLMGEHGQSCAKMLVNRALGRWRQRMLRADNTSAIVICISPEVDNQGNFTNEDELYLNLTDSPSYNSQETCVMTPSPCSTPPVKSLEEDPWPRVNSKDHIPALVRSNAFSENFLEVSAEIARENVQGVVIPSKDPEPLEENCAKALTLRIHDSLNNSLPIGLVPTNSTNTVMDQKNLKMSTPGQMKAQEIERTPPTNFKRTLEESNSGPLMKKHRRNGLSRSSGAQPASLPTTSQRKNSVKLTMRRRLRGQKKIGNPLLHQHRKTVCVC
row,SMILES,outcome
1,Nc1nc(N)nc(NC2CC2)n1,inactive
2,CN1CC[C@]23c4c5ccc(O)c4O[C@H]2[C@@H](O)CC[C@H]3[C@H]1C5,inactive
3,COP(=S)(OC)Oc1cc(Cl)c(Cl)cc1Cl,inactive
4,COc1cc(CC(C)N)cc(OC)c1OC (stereo not drawn),inactive
5,C[C@H]1[C@@H]2Cc3ccc(O)cc3[C@@]1(C)CCN2C,inactive
6,COC(=O)C(Cl)C(=O)OC,inactive
7,CCCOC(=O)c1cncn1C(C)c1ccccc1 (stereo not drawn),inactive
8,CC(Cc1ccccc1)NCCn1cnc2c1c(=O)n(C)c(=O)n2C (stereo not drawn),inactive
9,C[C@H](N)C(=O)c1ccccc1,inactive
10,Clc1cccc(SC2CCNCC2)n1,inactive
11,CCCCCCCCCC(=O)O[C@H]1CC[C@H]2[C@@H]3CCC4=CC(=O)CC[C@@H]4[C@H]3CC[C@]12C,inactive
12,COc1cccc([C@@]2(O)CCCC[C@@H]2CN(C)C)c1,inactive
13,CCN(CC)C(=O)[C@@H]1C=C2c3cccc4[nH]cc(c34)C[C@H]2N(C)C1,inactive
14,CCC1(CC)C(=O)C=CNC1=O,inactive
15,c1ccc(N2CCNCC2)cc1,inactive
16,[N-]=[N+]=CC(=O)OC[C@H](N)C(=O)O,inactive
17,CCC1(c2ccccc2)C(=O)N(COC)C(=O)N(COC)C1=O,inactive
18,NC(=O)CS(=O)C(c1ccccc1)c1ccccc1 (stereo not drawn),inactive
19,CN1CCC(O)(c2ccc(F)cc2)C(C(=O)c2ccc(F)cc2)C1 (stereo not drawn),inactive
20,O=C1CN=C(c2ccccc2)c2cc([N+](=O)[O-])ccc2N1,inactive
21,Nc1ccccc1C(=O)O,inactive
22,CNCC(=O)c1ccc(O)c(O)c1,inactive
23,COC(=O)[C@@H](N)CCCN/C(N)=N/[N+](=O)[O-],inactive
24,O=C(O)c1ccc(=O)[nH]c1,inactive
25,CCN[C@H](C)Cc1cccc(C(F)(F)F)c1,inactive
26,CC(C)=CC1C(C(=O)OCN2C(=O)C3=C(CCCC3)C2=O)C1(C)C (stereo not drawn),inactive
27,CCN(CC)CCc1c[nH]c2ccccc12,inactive
28,CC(C)(N)Cc1ccccc1Cl,inactive
29,NNc1ccccc1,inactive
30,COc1cc(CCN)cc(OC)c1OC,inactive

# Test system: not listed separately
# Test: Primary qHTS for Huh7 cytotoxicity: counterscreen for inhibitors of MERS-S pseudotyped particle cell entry (AID 1479147; calls by dose curve)
# Conditions: cell viability read-out; series mostly up to 57.1 µM
row,SMILES,Potency
1,COP(=S)(OC)Oc1cc(Cl)c(Cl)cc1Cl,inactive
2,COP(=S)(OC)SCN1C(=O)c2ccccc2C1=O,inactive
3,C[C@]12CC[C@@H]3c4ccc(OC(=O)N(CCCl)CCCl)cc4CC[C@H]3[C@@H]1CC[C@@H]2OP(=O)(O)O,inactive
4,CCOC(=O)CC(SP(=S)(OC)OC)C(=O)OCC (stereo not drawn),inactive
5,O=C1OC(c2ccc(O)c(S(=O)(=O)O)c2)(c2ccc(O)c(S(=O)(=O)O)c2)c2c(Br)c(Br)c(Br)c(Br)c21,inactive

# Test system: not listed separately
# Test: Primary qHTS for inhibitors of MERS-S pseudo-typed particle cell entry (AID 1479149; calls by dose curve; further: nearly all actives have a fitted effect of over 60% in size)
# Conditions: MERS-S pseudotyped particle entry, luciferase; series mostly up to 57.1 µM
row,SMILES,Potency
1,COP(=S)(OC)Oc1cc(Cl)c(Cl)cc1Cl,inactive
2,COP(=S)(OC)SCN1C(=O)c2ccccc2C1=O,inactive
3,C[C@]12CC[C@@H]3c4ccc(OC(=O)N(CCCl)CCCl)cc4CC[C@H]3[C@@H]1CC[C@@H]2OP(=O)(O)O,inactive
4,CCOC(=O)CC(SP(=S)(OC)OC)C(=O)OCC (stereo not drawn),inactive
5,O=C1OC(c2ccc(O)c(S(=O)(=O)O)c2)(c2ccc(O)c(S(=O)(=O)O)c2)c2c(Br)c(Br)c(Br)c(Br)c21,inactive

# Test system: not listed separately
# Test: Primary qHTS for Vero E6 cytotoxicity: counterscreen for inhibitors of SARS-S pseudo-typed particle cell entry (AID 1479150; calls by dose curve)
# Conditions: cell viability; series mostly up to 57.1 µM
row,SMILES,Potency
1,COP(=S)(OC)Oc1cc(Cl)c(Cl)cc1Cl,inactive
2,COP(=S)(OC)SCN1C(=O)c2ccccc2C1=O,inactive
3,C[C@]12CC[C@@H]3c4ccc(OC(=O)N(CCCl)CCCl)cc4CC[C@H]3[C@@H]1CC[C@@H]2OP(=O)(O)O,inactive
4,CCOC(=O)CC(SP(=S)(OC)OC)C(=O)OCC (stereo not drawn),inactive
5,O=C1OC(c2ccc(O)c(S(=O)(=O)O)c2)(c2ccc(O)c(S(=O)(=O)O)c2)c2c(Br)c(Br)c(Br)c(Br)c21,inactive

# Test system: not listed separately
# Test: Primary qHTS for inhibitors of La Crosse Virus (LACV) - induced cell death in SH-SY5Y cells (AID 1508616);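 further: top concentration of the series differs between compounds; higher means more rescue of cells from virus-induced death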
# Conditions: SH-SY5Y LACV cytopathicity rescue, ATP luminescence, 6 d; series mostly up to 4.29 µM
# How it was run: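 Screening measures cell viability in LACV-infected SH-SY5Y cultures. Compound was added before virus (0.01 MOI), and ATP was detected by luminescence 6 days later.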
row,SMILES,outcome
1,Nc1nc(N)nc(NC2CC2)n1,inactive
2,CN1CC[C@]23c4c5ccc(O)c4O[C@H]2[C@@H](O)CC[C@H]3[C@H]1C5,inactive
3,COP(=S)(OC)Oc1cc(Cl)c(Cl)cc1Cl,inactive
4,COc1cc(CC(C)N)cc(OC)c1OC (stereo not drawn),inactive
5,C[C@H]1[C@@H]2Cc3ccc(O)cc3[C@@]1(C)CCN2C,inactive
6,COC(=O)C(Cl)C(=O)OC,inactive
7,CCCOC(=O)c1cncn1C(C)c1ccccc1 (stereo not drawn),inactive
8,CC(Cc1ccccc1)NCCn1cnc2c1c(=O)n(C)c(=O)n2C (stereo not drawn),inactive
9,COP(=S)(OC)SCN1C(=O)c2ccccc2C1=O,inactive
10,C[C@H](N)C(=O)c1ccccc1,inactive
11,Clc1cccc(SC2CCNCC2)n1,inactive
12,CCCCCCCCCC(=O)O[C@H]1CC[C@H]2[C@@H]3CCC4=CC(=O)CC[C@@H]4[C@H]3CC[C@]12C,inactive
13,CCOC(=O)CC(SP(=S)(OC)OC)C(=O)OCC (stereo not drawn),inactive
14,CCC1(CC)C(=O)C=CNC1=O,inactive
15,c1ccc(N2CCNCC2)cc1,inactive
16,[N-]=[N+]=CC(=O)OC[C@H](N)C(=O)O,inactive
17,CCC1(c2ccccc2)C(=O)N(COC)C(=O)N(COC)C1=O,inactive

row,SMILES,outcome
1,NC(=O)CS(=O)C(c1ccccc1)c1ccccc1 (stereo not drawn),inactive
2,CN1CCC(O)(c2ccc(F)cc2)C(C(=O)c2ccc(F)cc2)C1 (stereo not drawn),inactive
3,O=C1CN=C(c2ccccc2)c2cc([N+](=O)[O-])ccc2N1,inactive
4,O=C1OC(c2ccc(O)c(S(=O)(=O)O)c2)(c2ccc(O)c(S(=O)(=O)O)c2)c2c(Br)c(Br)c(Br)c(Br)c21,inactive
5,O=C1c2ccccc2C(=O)C1C(=O)C(c1ccccc1)c1ccccc1,inactive
6,Nc1ccccc1C(=O)O,inactive
7,CNCC(=O)c1ccc(O)c(O)c1,inactive
8,CN(C)CCc1c[nH]c2cccc(OP(=O)(O)O)c12,inactive
9,COC(=O)[C@@H](N)CCCN/C(N)=N/[N+](=O)[O-],inactive
10,O=C(O)c1ccc(=O)[nH]c1,inactive
11,CCN[C@H](C)Cc1cccc(C(F)(F)F)c1,inactive
12,CCN(CC)CCc1c[nH]c2ccccc12,inactive
13,CC(C)(N)Cc1ccccc1Cl,inactive
14,NNc1ccccc1,inactive
15,COc1cc(CCN)cc(OC)c1OC,inactive
16,O=C(N/N=C/c1ccc([N+](=O)[O-])o1)c1cc([N+](=O)[O-])cc([N+](=O)[O-])c1O,inactive
